In ChEMBL document CHEMBL3988442, “University of Dundee, Small-Polar-MMV Screening Library” (2021) one finds Percent Effect data, which are given here for eleven molecules.

Parameters in all cases: scale not given: direction of the effect not stated beside the values
The target in test [1] is Protein translocase subunit SecA (Escherichia coli (strain K12)) (UniProt P10408). The test is described as follows: Assay to Identify E. coli SecA ATPase Inhibitors. Type of test: functional. Particulars: 30 µM.
The target of test [2] is T1, Ubiquitin-activating enzyme e1, putative (Leishmania donovani (strain BPK282A1)) (UniProt E9BSI1).
T1 sequence (whole entry): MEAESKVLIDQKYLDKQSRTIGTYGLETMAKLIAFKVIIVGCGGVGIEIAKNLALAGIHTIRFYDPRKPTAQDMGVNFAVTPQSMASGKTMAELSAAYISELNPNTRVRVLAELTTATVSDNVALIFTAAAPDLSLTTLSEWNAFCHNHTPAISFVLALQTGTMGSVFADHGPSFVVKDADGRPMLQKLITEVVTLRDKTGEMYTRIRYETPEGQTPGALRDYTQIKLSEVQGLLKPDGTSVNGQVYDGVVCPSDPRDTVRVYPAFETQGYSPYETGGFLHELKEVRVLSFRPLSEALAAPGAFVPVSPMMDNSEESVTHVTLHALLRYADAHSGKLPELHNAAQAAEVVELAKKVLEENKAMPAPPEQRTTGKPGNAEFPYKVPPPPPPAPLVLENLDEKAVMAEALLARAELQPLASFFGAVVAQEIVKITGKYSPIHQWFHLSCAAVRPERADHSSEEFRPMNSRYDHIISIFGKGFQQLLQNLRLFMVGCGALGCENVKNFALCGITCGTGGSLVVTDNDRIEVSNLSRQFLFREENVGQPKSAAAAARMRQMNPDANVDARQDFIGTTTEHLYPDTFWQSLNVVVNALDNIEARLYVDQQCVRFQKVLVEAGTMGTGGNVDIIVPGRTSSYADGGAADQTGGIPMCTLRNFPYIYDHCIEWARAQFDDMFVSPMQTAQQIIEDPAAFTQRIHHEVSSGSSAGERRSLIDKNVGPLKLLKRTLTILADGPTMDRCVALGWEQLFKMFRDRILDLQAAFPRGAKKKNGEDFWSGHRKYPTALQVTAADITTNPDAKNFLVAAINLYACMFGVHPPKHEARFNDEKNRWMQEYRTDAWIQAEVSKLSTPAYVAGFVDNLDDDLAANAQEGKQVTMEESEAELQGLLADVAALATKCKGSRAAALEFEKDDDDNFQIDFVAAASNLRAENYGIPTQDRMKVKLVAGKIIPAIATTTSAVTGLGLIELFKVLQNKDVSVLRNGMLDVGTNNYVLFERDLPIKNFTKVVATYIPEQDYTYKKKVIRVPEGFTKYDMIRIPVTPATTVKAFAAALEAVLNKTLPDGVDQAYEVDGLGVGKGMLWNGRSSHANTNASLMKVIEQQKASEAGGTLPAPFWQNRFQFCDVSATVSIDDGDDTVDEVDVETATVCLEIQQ
The test is described as follows: Leishmania donovani Ubiquitin Activating Enzyme (LdE1). The class given is functional. Particulars: 30 µM.

For test [3], the target named is AMP-activated protein kinase, AMPK (Homo sapiens) (UniProt P54646+O43741+P54619+Q9UGJ0+Q9Y478+Q13131+Q9UGI9). The test is described as follows: AMP-dependent Kinase enzyme assay. An in vitro enzyme assay that detects ADP turnover that is directly proportional to AMPK activity. This uses naive AMPK that is activated during the assay with MK-8722. Type of test: functional. The settings on record: 30 µM.

Test [4] concerns the target Sialic acid-binding Ig-like lectin 9 (Homo sapiens) (UniProt Q9Y336). The test is described as follows: Hs-Siglec9 ALPHAscreen SOP 20170721. The settings on record: 10 µM. For orientation: In Alpha technology, singlet oxygen from a donor bead excites a nearby acceptor bead.
A further test concerns Trypanosoma cruzi. As to the kind of experiment: Trypanosoma cruzi phosphomannomutase and mannose-1-phosphate guanylyltransferase assay. Type of test: functional. Particulars: 10 µM.
In test [5] the target is T2, Arginase-2, mitochondrial (Homo sapiens) (UniProt P78540).
T2 sequence (whole entry): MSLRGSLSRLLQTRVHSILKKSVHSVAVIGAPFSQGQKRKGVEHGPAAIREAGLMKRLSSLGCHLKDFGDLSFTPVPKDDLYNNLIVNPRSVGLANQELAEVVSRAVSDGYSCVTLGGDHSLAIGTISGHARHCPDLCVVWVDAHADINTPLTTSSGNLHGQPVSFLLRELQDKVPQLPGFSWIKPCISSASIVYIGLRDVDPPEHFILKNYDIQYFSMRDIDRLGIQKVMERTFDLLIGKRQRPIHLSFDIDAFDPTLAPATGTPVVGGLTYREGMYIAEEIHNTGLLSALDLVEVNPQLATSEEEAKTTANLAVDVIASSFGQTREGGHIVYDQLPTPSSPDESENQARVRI
As to the kind of experiment: in vitro enzyme assay to detect the production of urea directly proportional to the activity of Arginase II. Note: in the data most compounds retested in dose-response had high values. The class given is functional. Particulars: 33.3 µM.

Test [6] concerns the target T3, Proteasome subunit beta (Trypanosoma cruzi) (UniProt O96673).
T3 sequence (whole entry): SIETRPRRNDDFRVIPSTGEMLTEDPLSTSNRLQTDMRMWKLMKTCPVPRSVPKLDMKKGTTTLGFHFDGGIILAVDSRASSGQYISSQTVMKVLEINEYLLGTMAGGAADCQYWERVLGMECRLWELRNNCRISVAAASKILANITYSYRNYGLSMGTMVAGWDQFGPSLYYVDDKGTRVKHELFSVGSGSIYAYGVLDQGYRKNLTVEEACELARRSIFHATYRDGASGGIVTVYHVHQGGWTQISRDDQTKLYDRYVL
As to the kind of experiment: Trypanosoma cruzi proteasome chymotrypsin-like activity (TcProtChymo) assay. Note: in the data most compounds retested in dose-response had high values. The class given is functional. The settings on record: 9.37 µM.

For a further test, the species on record is Homo sapiens. The test is described as follows: To identify inhibition of the IFN signalling (Jak-Stat) pathway via expression of an eGFP reporter gene under the control of an IFN-stimulated response element (ISRE) containing MxA promoter. Type of test: functional. The settings on record: 30 µM. Background: In a reporter assay the amount or activity of a reporter protein is the signal.

The target of test [7] is T4, Tyrosyl-tRNA synthetase, putative (Trypanosoma cruzi (strain CL Brener)) (UniProt Q4DSP6).
T4 sequence (whole entry): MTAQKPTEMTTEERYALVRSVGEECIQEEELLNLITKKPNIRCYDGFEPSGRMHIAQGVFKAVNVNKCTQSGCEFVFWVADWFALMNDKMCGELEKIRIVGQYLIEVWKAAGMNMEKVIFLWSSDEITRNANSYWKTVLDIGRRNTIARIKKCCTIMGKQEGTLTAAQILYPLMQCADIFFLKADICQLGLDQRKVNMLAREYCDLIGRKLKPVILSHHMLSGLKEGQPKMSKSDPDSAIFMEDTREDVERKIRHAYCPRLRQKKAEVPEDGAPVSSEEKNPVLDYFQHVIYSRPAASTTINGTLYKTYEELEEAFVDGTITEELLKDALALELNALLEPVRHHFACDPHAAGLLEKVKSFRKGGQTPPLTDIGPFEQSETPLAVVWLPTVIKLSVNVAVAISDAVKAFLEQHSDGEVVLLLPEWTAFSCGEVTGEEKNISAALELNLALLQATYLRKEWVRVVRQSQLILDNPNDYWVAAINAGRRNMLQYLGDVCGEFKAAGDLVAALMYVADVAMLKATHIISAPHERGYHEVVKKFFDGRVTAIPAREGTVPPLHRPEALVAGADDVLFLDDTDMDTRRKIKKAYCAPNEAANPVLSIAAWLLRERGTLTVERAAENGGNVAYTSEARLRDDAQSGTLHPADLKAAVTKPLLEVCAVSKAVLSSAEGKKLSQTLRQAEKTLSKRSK
As to the kind of experiment: Trypanosoma cruzi tyrosyl tRNA synthetase (TcYRS) _High Tyrosine SOP. Note: in the data most compounds retested in dose-response had high values. Type of test: functional. Particulars: 30 µM.

Test [8] addresses T4, Tyrosyl-tRNA synthetase, putative (Trypanosoma cruzi (strain CL Brener)). The test is described as follows: Trypanosoma cruzi tyrosyl tRNA synthetase (TcYRS) SOP. Particulars: 30 µM. The class given is functional.
For test [9], the target named is Chromo domain-containing protein 1 (Saccharomyces cerevisiae (strain ATCC 204508 / S288c) (Baker's yeast)) (UniProt P32657). The test is described as follows: ScCHD-1 Enzyme Inhibition Assay. Note: in the data most compounds retested in dose-response had high values. The class given is functional. The settings on record: 30 µM.

For some of these results: Measured potencies and affinities stand elsewhere.

Chain of Chromo domain-containing protein 1 (Saccharomyces cerevisiae (strain ATCC 204508 / S288c) (Baker's yeast)) (P32657 whole entry, the tested form may be a part): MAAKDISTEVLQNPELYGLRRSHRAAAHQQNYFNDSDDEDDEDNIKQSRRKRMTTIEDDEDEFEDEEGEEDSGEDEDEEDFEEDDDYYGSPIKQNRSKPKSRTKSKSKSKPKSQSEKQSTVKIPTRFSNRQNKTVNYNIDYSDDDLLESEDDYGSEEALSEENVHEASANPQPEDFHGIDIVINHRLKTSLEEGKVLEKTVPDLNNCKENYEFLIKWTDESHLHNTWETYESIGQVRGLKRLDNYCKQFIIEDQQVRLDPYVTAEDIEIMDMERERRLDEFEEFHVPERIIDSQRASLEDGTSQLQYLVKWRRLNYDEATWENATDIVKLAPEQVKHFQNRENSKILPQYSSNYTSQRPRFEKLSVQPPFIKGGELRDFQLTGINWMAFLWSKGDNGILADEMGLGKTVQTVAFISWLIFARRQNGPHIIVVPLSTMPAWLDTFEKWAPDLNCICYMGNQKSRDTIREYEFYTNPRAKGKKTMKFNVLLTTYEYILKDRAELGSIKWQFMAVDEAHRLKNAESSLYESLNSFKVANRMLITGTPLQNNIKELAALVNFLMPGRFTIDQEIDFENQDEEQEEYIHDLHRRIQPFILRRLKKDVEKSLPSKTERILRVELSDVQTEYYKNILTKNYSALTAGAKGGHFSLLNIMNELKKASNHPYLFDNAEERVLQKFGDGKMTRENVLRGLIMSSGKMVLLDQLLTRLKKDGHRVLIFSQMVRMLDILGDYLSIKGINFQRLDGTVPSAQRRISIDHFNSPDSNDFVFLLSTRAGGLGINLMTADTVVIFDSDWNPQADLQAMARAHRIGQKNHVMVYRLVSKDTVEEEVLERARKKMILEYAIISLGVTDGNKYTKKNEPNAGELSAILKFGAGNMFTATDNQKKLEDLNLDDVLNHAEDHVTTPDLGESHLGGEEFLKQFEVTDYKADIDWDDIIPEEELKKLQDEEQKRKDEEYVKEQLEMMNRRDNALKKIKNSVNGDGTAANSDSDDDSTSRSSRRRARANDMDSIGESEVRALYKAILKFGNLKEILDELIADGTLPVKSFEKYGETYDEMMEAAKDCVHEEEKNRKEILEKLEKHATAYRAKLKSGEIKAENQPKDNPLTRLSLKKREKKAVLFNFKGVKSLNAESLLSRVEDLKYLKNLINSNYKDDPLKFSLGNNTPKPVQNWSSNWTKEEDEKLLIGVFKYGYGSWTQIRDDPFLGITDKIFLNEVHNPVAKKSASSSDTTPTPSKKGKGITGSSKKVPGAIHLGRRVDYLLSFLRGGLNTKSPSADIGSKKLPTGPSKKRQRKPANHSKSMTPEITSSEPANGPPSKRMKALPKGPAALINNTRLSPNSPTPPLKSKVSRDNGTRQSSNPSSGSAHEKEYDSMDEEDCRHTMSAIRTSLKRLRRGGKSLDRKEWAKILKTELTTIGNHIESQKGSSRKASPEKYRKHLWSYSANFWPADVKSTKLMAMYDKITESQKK
Chain of Protein translocase subunit SecA (Escherichia coli (strain K12)) (P10408 whole entry): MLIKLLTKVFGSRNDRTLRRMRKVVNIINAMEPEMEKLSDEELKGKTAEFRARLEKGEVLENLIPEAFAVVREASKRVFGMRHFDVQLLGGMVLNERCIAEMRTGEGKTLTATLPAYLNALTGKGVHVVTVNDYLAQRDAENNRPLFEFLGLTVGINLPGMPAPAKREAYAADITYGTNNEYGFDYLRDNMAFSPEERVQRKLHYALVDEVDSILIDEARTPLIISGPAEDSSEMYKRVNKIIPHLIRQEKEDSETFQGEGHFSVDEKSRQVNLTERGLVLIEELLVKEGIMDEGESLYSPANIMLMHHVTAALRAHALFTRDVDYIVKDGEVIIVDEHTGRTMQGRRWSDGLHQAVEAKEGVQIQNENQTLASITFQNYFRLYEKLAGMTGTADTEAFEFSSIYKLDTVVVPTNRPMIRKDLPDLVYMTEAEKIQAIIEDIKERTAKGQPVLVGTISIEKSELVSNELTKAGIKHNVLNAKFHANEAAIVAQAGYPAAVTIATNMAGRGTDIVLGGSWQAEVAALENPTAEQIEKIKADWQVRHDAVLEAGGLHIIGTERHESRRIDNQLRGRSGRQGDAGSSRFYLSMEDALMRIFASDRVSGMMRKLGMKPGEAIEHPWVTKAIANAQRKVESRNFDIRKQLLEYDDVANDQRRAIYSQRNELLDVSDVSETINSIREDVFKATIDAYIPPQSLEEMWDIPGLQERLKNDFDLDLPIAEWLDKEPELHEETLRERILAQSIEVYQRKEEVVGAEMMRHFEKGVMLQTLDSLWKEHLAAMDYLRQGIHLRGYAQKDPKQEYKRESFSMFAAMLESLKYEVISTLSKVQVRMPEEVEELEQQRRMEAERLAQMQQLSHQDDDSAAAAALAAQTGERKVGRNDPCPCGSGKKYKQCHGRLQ
Chain of Sialic acid-binding Ig-like lectin 9 (Homo sapiens) (Q9Y336 whole entry): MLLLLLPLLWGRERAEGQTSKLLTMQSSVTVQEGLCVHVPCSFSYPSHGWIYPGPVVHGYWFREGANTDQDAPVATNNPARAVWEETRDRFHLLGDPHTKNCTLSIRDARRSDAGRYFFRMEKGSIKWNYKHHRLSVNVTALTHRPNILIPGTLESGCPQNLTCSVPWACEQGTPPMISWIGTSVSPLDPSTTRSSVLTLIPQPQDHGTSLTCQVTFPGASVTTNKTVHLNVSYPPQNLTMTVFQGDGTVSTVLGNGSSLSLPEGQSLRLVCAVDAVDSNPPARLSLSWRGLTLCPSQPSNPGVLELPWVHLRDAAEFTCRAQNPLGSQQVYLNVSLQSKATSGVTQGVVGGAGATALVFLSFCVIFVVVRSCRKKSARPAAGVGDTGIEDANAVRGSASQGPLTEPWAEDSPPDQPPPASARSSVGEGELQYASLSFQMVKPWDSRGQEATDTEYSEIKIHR

As for `CCc1ncc(C(=O)N2CCCCC2Cn2cccn2)s1` (stereo unspecified), the Percent Effect in test [1] is -0.823%; in test [2] it was 0%; in [3], 2.6%; in test [4], -4.33%; with Trypanosoma cruzi, -3.44%; in test [5], 1.66%. Further, the Percent Effect in test [6] is -4.13%; in the test listed under Homo sapiens, 7.71%; in test [7] it was 2.97%; in test [8], -23.2%; in test [9], 10.1%.

As to `Cc1ccc(F)c(OC2(C(=O)O)CCN(C(=O)N3CCCC3)CC2)c1`, the Percent Effect is 0.204% in [1]; -6.94% in test [2]; 5.17% in test [3]; -4.4% in test [4]; -1.65% in the test on Trypanosoma cruzi; 1.32% in test [5]. The Percent Effect in test [6] was 2.81%; in the test filed under Homo sapiens, -7.85%; in test [7], 2.1%; in test [8], 0%; in test [9], 2.52%.

`N#Cc1cn(CC(=O)NC2CC2)c2ccc(Br)cc2c1=O`: the Percent Effect was -3.54% in test [1]; -2.67% in [2]; -3.82% in [3]; -2.14% in [4]; -1.27% in the test on Trypanosoma cruzi; 2.6% in test [5]. Moreover, the Percent Effect in test [6] is 14.7%; in the test listed under Homo sapiens it was -0.582%; in [7], 0.546%; in [8], -3.7%; in test [9] it was 74.8%.

`COc1cccc(C)c1C(=O)N1C[C@@H](CN(C)C)[C@@H](CO)C1`: the Percent Effect was -3.79% in test [1]; 5.2% in test [2]; -2.32% in [3]; 7.05% in test [4]; 2.26% in the test with Trypanosoma cruzi; -2.76% in test [5]. In addition, the Percent Effect in test [6] is 9.15%; in the test listed under Homo sapiens, -12.3%; in [7], 6.45%; in [8], 11.1%; in [9], -0.303%.

For `CNC(=O)NC(=O)CN1CCC(c2cccc(F)c2)C1` (stereo unspecified), the Percent Effect in [1] was -1.99%; in test [2] it was 0%; in test [3] it was 5.35%; in test [4], -0.914%; in the test with Trypanosoma cruzi, -2.82%; in [5] it was 2.3%. Also, the Percent Effect in [6] is -2.51%; in the test filed under Homo sapiens, 11.3%; in test [7], 2.45%; in [8] it was 4.88%; in test [9], 4.66%.

For `Cc1nn(CC(C)C)c(N(C)C)c1CNCc1cc2ccccc2[nH]1`, the Percent Effect in [1] is -3.68%; in [2] it was 10.8%; in test [3] it was -5.31%; in test [4], 5.12%; in the test with Trypanosoma cruzi it was -2.17%; in test [5] it was -3.21%. Further, the Percent Effect in test [6] is 5.77%; in the test listed under Homo sapiens, 2.34%; in [7], 13.3%; in test [8], 16.1%; in test [9], -8.01%.

Take `O=c1ccc(-c2cccs2)nn1CN1CCN(Cc2ccccc2)CC1`: the Percent Effect in [1] was -4.73%; in [2] it was -1.33%; in test [3], 2.74%; in test [4], 1.22%; in the test with Trypanosoma cruzi, 5.3%; in [5] it was -10.4%. The Percent Effect in [6] was 11.7%; in the test filed under Homo sapiens it was 20.2%; in test [7], 3.17%; in [8] it was 10.3%; in test [9] it was -12.8%.

In the case of `O=C(CCc1nccs1)N1CCC(N2CCNC2=O)CC1`, the Percent Effect in test [1] was -3.04%; in test [2], 13.7%; in test [3], -3.05%; in test [4], -5.29%; with Trypanosoma cruzi, -3.33%; in test [5], 1.82%. Moreover, the Percent Effect in [6] was 12.6%; in the test listed under Homo sapiens, 12.7%; in test [7], 5.38%; in test [8], 12.5%; in test [9], -3.97%.

As for `COc1ccc(C2CCCN2C(=O)c2cc3c([nH]c2=O)CCC3)cc1` (stereo unspecified), the Percent Effect in test [1] was -6.57%; in [2] it was 5.41%; in test [3] it was 2.86%; in test [4] it was -3.27%; in the test on Trypanosoma cruzi, -2.73%; in test [5], 4.58%. The Percent Effect is 17.5% in test [6]; -1.92% in the test filed under Homo sapiens; 11.9% in test [7]; 8.54% in test [8]; -6.14% in test [9].

For `Cc1cc(-c2cnn(CCNC(=O)c3cccnc3)c2C2CC2)on1`, the Percent Effect in test [1] was -4.86%; in test [2], 4.05%; in test [3], 7.97%; in test [4], 2.6%; in the test on Trypanosoma cruzi, -0.395%; in [5], -3.48%. Besides, the Percent Effect is -1.09% in [6]; 7.9% in the test filed under Homo sapiens; 5.38% in test [7]; 9.09% in test [8]; 1.21% in test [9].

Take `O=C(CCNc1ncccn1)NCCOc1ccc2c(c1)CCC2`: the Percent Effect was -3.51% in test [1]; 15.8% in test [2]; -0.433% in [3]; -5.56% in test [4]; -4.39% with Trypanosoma cruzi; -2.52% in [5]. In addition, the Percent Effect in [6] is 6.68%; in the test filed under Homo sapiens, 1.31%; in test [7], 5.42%; in test [8], 18.5%; in test [9], -3.74%.
